PrP UTR inh: inhibition of PrP 5' UTR reporter expression | inhibition, % (no concentration beside the values) | actives 0.35% (n = 340,000) | cell-based PrP 5' UTR mRNA reporter, plate reader | AID 488862, 2010; in the data active = inhibition above about 52%
3CLpro inhibitor: SARS-CoV 3CLpro protease inhibitors, primary screen, biochemical, quenched FRET; AID 1706, 2009; recombinant SARS-CoV 3CLpro, quenched FRET peptide cleavage; inhibition, % at 6 µM; Replicase polyprotein 1ab (Severe acute respiratory syndrome coronavirus), P0C6X7; actives 0.14% (n = 290,000); in the data active = inhibition above about 12%
VHR inh abs: VHR1 phosphatase inhibitors, primary screen, biochemical, absorbance, uHTS; Dual specificity protein phosphatase 3 (Homo sapiens), P51452; recombinant VHR phosphatase, pNPP absorbance; inhibition, % at 13.3 µM; actives 0.52% (n = 290,000); AID 1654, 2009; in the data active = inhibition above about 50%
Target sequence (P51452 whole entry, looked up): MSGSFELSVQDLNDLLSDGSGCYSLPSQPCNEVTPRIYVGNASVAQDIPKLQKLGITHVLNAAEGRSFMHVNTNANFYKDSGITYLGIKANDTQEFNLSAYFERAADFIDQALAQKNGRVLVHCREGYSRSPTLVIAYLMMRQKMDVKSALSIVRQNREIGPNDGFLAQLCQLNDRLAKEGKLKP
MazF activator: activators of E. coli MazEF toxin-antitoxin RNase, primary screen, biochemical, fluorescence, uHTS | Endoribonuclease toxin MazF (Escherichia coli (strain K12)), P0AE70 | FAM/BHQ RNA-DNA oligo cleavage fluorescence, 5 h | activation, % at 20 µM | actives 0.32% (n = 350,000) | AID 504720, 2011; in the data active = activation above about 50%
Target sequence (P0AE70 whole entry, looked up): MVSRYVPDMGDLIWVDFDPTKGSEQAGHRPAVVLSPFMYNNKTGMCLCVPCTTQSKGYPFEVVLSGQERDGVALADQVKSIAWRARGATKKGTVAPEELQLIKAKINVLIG
PrPC TRFRET: inhibitors of human cell surface prion protein PrPC, primary screen, cell-based, TR-FRET; TR-FRET read-out; inhibition, % at 13.8 µM; actives 0.43% (n = 370,000); AID 720596, 2013; in the data active = inhibition above about 24%
Mtb hypoxia inh: PubChem AID 1159583; M. tuberculosis hypoxia-regulated fluorescent reporter, fluorescence; fluorescence inhibition, % (concentration not given with the values); actives 0.1% (n = 300,000); in the data active = fluorescence inhibition mostly above about 23%, no sharp cut-off; inactive = mostly below about 17%
Numbers stand for hits; – = inactive; · = no result given; + = active, no number. In the library only some 1.5% were active in any assay of this set; here they are far more common.

SMILES	PrP UTR inh	3CLpro inhibitor	VHR inh abs	MazF activator	PrPC TRFRET	Mtb hypoxia inh
O=C(Nc1cccc(F)c1)c1c(O)c2ccccc2[nH]c1=O	–	–	50.2	–	–	–
COC(=O)C1=C(c2ccc(F)cc2OCc2ccccc2)CC2CCC1N2C(=O)N1CCOCC1 (stereo unspecified)	·	·	·	·	·	–
COc1ccc(NC(=O)Nc2ccc3c(c2)C(=O)N(C(C)CO)CC(C)C(CN(C)S(C)(=O)=O)O3)cc1 (stereo unspecified)	·	·	·	·	·	–
COc1ccc(Cl)cc1N(CC(=O)Nc1ccccc1C(=O)N1CCCC1)S(C)(=O)=O	–	–	58	–	–	–
S=C(Nc1ccc(N2CCOCC2)cc1)Nc1ccc2nc(-c3ccco3)c(-c3ccco3)nc2c1	–	–	50	–	–	·
Cc1ccc(C=NNC(=O)C2CC(=O)N(c3ccccc3)C2)s1 (stereo unspecified)	·	·	·	·	·	–
Cc1[nH]nc(SCC(=O)NC2CCCCC2)c1[N+](=O)[O-]	–	–	54	–	–	–
O=C1CSC(=S)N1N=Cc1cccnc1	·	·	·	·	·	–
CC(=O)OCCn1c2nc(=O)[nH]c(=O)c-2nc2cc(C)c(C)cc21	–	–	–	480	–	–
ON=Cc1cn(-c2ccccc2)nn1	·	·	·	·	·	–
CN(C)CCCNC(=O)/C(=C\c1ccc(-c2cccc([N+](=O)[O-])c2)o1)NC(=O)c1ccccc1	–	–	–	–	–	–
CC(=NNc1cc(N2CCOCC2)ncn1)c1ccc(O)cc1	·	·	·	·	·	–
Cc1ccc([N+](=O)[O-])cc1N/C=C1\CCCCC1=O	–	–	–	98	–	–
COc1ccc(OC)c(NC(=O)c2ccc3c(=O)n(CCc4ccccc4)c(=S)[nH]c3c2)c1	–	–	–	52.1	–	–
Oc1[nH]c2ccccc2c1N=Nc1ccccc1	–	–	–	158	–	–
C(=N\N1CCOCC1)/c1ccsc1	–	–	57	–	–	·
CC(C)CC1COCCS(=O)(=O)N1Cc1cccc(Cl)c1 (stereo unspecified)	·	·	·	·	·	–
CC1CCN(c2nc3ccccn3c(=O)c2C=O)CC1	–	–	–	–	–	45
Cc1cccc(C2C3C(=O)N(Cc4ccccc4)C(=O)C3[C@]3(Cc4ccc(Cl)cc4)C(=O)N(c4cccc(Br)c4)C(=O)N23)c1 (stereo partly specified)	·	·	·	·	·	–
Cc1cc(C)c(C)c(S(=O)(=O)NCc2cccnc2)c1C	–	–	–	–	–	–
O=C(NCCNC(=O)c1cc(OCC(F)(F)F)ccc1OCC(F)(F)F)Nc1cccc(C(F)(F)F)c1	–	16	–	–	–	–
FC(F)(F)c1cc(CCN2CCNCC2Cc2ccccc2)cc(C(F)(F)F)c1 (stereo unspecified)	·	·	·	·	·	–
Cc1ccc(/C=C/C(=O)Nc2nnc(SCc3ccc(C#N)cc3)s2)o1	–	–	60	–	–	–
COc1cccc(N2CCN(S(=O)(=O)c3ccc(-c4coc(C)n4)cc3)CC2)c1	–	–	–	–	–	–
CCSc1ccc(C2C3C(=O)N(CC)C(=O)C3[C@]3(C(=O)OC)CCCN23)cc1 (stereo partly specified)	·	·	·	·	·	–
SMILES	PrP UTR inh	3CLpro inhibitor	VHR inh abs	MazF activator	PrPC TRFRET	Mtb hypoxia inh
O=C(N/N=C/c1cc2ccccc2nc1Cl)/C(=C/c1cccs1)NC(=O)c1ccccc1	–	–	51.6	–	–	·
O=C(CN1C(=O)CSc2ccc(S(=O)(=O)N3CCCCC3)cc21)NCc1ccccc1Cl	–	–	56	–	–	–
CCCN(CC(=O)Nc1ccccc1C)C(=O)COc1c(C)cccc1C	–	·	·	–	–	–
C=CCn1c(NCc2cc(C)ccc2O)nc2ccccc21	–	–	50.3	–	–	–
CCOC(=O)NN=C(C)/C=C/c1ccccc1	·	·	·	·	·	–
O=C(COC(=O)Cc1ccc(Cl)cc1)NCc1cccs1	–	·	·	–	–	29
O=C1NCCCC1C(=O)NN=Cc1ccccc1 (stereo unspecified)	·	·	·	·	·	–
COc1ccc(C=NNC(=O)c2sccc2C)c2ccccc12	·	·	·	·	·	–
COc1ccc(S(=O)(=O)/N=C2\C=C(Nc3ccc(O)cc3)C(=O)c3ccccc32)cc1	–	–	–	–	56	·
C#CCNC(=O)c1cc(-c2ccccc2)sc1N	·	·	·	·	–	·
COc1ccc2c(C)cc(SC3CCOC3=O)nc2c1 (stereo unspecified)	–	–	–	–	–	–
Cc1cc(C)cc(N2C(=O)NC(=O)C(=Cc3cc(C)n(C)c3C)C2=O)c1	·	·	·	·	·	–
Cc1nc2ccccc2c(=O)n1NC(=O)C=Cc1ccccc1	·	·	·	·	·	–
Nc1c(C(=O)C2CC2)sc2nc(-c3cccs3)cc(C(F)(F)F)c12	–	–	–	+	–	·
Cc1oc(-c2ccccc2Cl)nc1CS(=O)CC(=O)NCCCN1CC(C)CC(C)C1 (stereo unspecified)	–	–	52.5	–	–	·
CC(C)(C)OC(=O)CNC(=O)c1[nH]cnc1C(=O)NC(Cc1ccccc1)C(=O)OC(C)(C)C (stereo unspecified)	·	·	·	·	·	–
COc1ccc(CC2CN3C(=NCC3C(C)C)N2CCNC(=O)CCC2CCCCC2)cc1 (stereo unspecified)	·	·	·	·	·	–
CC1COC(=O)C(NC(=O)OCC2c3ccccc3-c3ccccc32)CC=CCC(CC(=O)N(CCO)Cc2ccccc2)C(=O)N1 (stereo unspecified)	·	·	·	·	·	–
CC(C)CNC(=O)c1c(N)n(N=Cc2ccccn2)c2nc3ccccc3nc12	·	·	·	·	·	–
O=C(COc1ccc2c3c(c(=O)oc2c1)CCC3)c1ccc2c(c1)OCO2	–	–	–	125	–	–
Oc1[nH]c2ccccc2c1N=Nc1ccccc1F	–	–	–	+	–	–
COc1ccc(OCC(O)Cn2c(N3CCCCC3)nc3c2c(=O)n(C)c(=O)n3C)cc1 (stereo unspecified)	–	–	58	–	–	–
COC(=O)C1=C(c2cc3ccccc3o2)CC2CCC1N2C(=O)N1CCOCC1 (stereo unspecified)	·	·	·	·	·	–
CC1CCN(c2ccc3c(c2)S(=O)(=O)c2cccc(C(=O)NCc4ccc(F)cc4)c2C3=O)CC1	–	·	·	+	–	–
COc1ccc(NC(=O)Nc2cnccn2)c(OC)c1	–	–	–	–	–	–
COc1ccccc1NC(=O)CSc1nc2nc(C)cc(C)c2c(=O)[nH]1	–	–	–	51	–	–
O=C1Nc2ccccc2/C1=N/N=C/c1ccc(-c2ccc([N+](=O)[O-])cc2)o1	–	–	54	–	–	·
CC(=O)c1cccc(NC(=O)NC2CCCCCCC2)c1	–	–	–	–	–	33
CC(C)(C)NC(=O)C1Cc2ccccc2CN1C(=O)Nc1cccc(Cl)c1 (stereo unspecified)	–	–	–	113.5	–	–
COc1ccc2nc(SCC(C)=O)c(C#N)cc2c1	–	–	–	934	–	–

High-throughput results as filed in PubChem.
